Screening results: PubChem, The Scripps Research Institute Molecular Screening Center
Compounds with a hit are over-represented: about 3.5% of the library has one in this group of screens.
MITF primary: MITF inhibitors, primary screen, biochemical, AlphaScreen, human. Microphthalmia-associated transcription factor (Homo sapiens), O75030. AlphaScreen MITF homodimerization, bead proximity signal. inhibition, % at 2.6 µM. 650,000 compounds, 0.91% hits. AID 1259374, 2018; in the data active = inhibition above about 50%;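 note: 0% = vehicle wells with protein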
Target sequence (O75030 whole entry, looked up): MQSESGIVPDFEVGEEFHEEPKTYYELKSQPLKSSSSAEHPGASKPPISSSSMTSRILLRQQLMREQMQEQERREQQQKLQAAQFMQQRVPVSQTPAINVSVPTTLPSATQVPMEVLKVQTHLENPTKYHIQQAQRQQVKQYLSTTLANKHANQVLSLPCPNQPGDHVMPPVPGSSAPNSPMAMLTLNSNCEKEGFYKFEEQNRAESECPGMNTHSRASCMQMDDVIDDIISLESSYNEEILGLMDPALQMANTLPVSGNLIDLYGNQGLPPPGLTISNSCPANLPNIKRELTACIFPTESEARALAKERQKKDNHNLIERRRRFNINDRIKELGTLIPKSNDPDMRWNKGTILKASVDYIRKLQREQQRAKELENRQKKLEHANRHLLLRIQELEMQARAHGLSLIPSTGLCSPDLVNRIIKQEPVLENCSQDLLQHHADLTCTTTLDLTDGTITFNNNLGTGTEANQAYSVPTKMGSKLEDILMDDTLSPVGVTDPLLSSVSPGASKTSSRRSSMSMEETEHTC
GPR151 ag: activators of human GPR151, primary screen, cell-based, PathHunter beta-arrestin, luminescence | PathHunter beta-arrestin GPR151 cells | AID 1508602, 2020 | activation, % at 11.2 µM | 650,000 compounds, 1% hits | G-protein coupled receptor 151 (Homo sapiens), Q8TDV0; in the data active = activation above about 4.9%;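 note: 0% = median of compound wells and 100% = cells with positive control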
TEAD-YAP inh: TEAD-YAP interaction inhibition, primary screen, TEAD-YAP interaction inhibitor project, luminescence, HEK-TIYL cells. TEAD-Gal4/YAP UAS-luciferase luminescence. inhibition, % at 9.12 µM. 640,000 compounds, 1.4% hits. AID 1259422, 2018; in the data active = inhibition above about 32%;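 note: 0% = median of test compound wells and 100% = reference inhibitor wells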
FBW7 act: FBW7 E3 ligase activators, primary screen, biochemical, AlphaScreen, human. AID 1259310, 2017. AlphaScreen FBW7–phospho-cyclin E peptide binding, activator screen. 650,000 compounds, 0.13% hits. normalized activity (activation), % at 26.1 µM; in the data active = normalized activity above about 1.9%;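 note: purified mutant Fbw7 with reduced substrate affinity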
An asterisk follows results filed as active; ! = not confirmed by another sample.

SMILES	MITF primary	GPR151 ag	TEAD-YAP inh	FBW7 act
CC1CCCCN1Cc1cc(Cl)c2cccnc2c1O (stereo not given)	29.7	0.6	72.8*	-1.1
CC(=O)NC(C(=O)OCc1cnc(-c2ccccc2)s1)C(C)C (stereo not given)	4.2	-6.8	58.8*	0.1
Cc1ccc(C2=NN(CC(=O)NCCCN3CCCC(C)C3)C(=O)CC2)cc1 (stereo not given)	11.2	-1.9	-12.6	0.8
NCC(O)c1ccc(O)c(O)c1 (stereo not given)	76.9*!	0.4	8.3	-0.3
O=C(Nc1ccccc1Cl)c1cc([N+](=O)[O-])ccc1O	23.4	-6.3	60.4*	1.1
CCN(c1ccc(OC)cc1)c1ncnc2nc[nH]c12	5.7	-0.9	37.0*	0.6
COc1ccc([N+](=O)[O-])cc1NC(=O)C(C(C)C)N1C(=O)c2ccccc2C1=O (stereo not given)	13.5	2.1	1.2	0.1
O=C(Cc1ccc2c(c1)OCO2)Nc1cc(Nc2ccccc2-c2nn[nH]n2)c(Cl)cn1	14.5	-0.1	1.5	1.1
COc1cc(C(=O)NC(=S)NN2CCN(C)CC2)cc(OC)c1OC	-0.3	0.5	-0.5	-0.1
Cn1c(Nc2cc(C(=O)NCc3cccc(C(F)(F)F)c3)ccn2)nc2ccccc21	10.4	0.8	35.2*	-0.1
C=CCNC(=S)NNC(=O)c1ccccc1O	-3.0	-0.4	88.6*	-1.7
O=C(OC(c1ccccc1)c1nccc2ccccc12)c1ccccc1 (stereo not given)	8.5	-0.3	71.9*	0.0
Cn1c(Nc2nc(NC3CC3)c3ncn(-c4ccccc4)c3n2)nc2ccccc21	13.4	-0.1	46.5*	-0.2
O=C(N/N=C/c1c[nH]c2ccccc12)c1ccncc1	14.3	2.2	4.7	0.0
CC1(C)CC(=O)C2=C(C1)Nc1ccccc1NC2c1ccc2c(c1)OCO2 (stereo not given)	-3.1	-1.7	-21.5	-0.2
CC1=C(C(=O)Nc2ccc(C)cc2)C(c2ccccc2)n2ncnc2N1 (stereo not given)	-3.5	-0.1	-0.5	0.2
CC(C)N(CCNC(=O)c1cccc(N2CCCC2CO)n1)C(C)C (stereo not given)	0.3	-0.3	-1.3	-0.1
CSc1nnc(C(C)(C)C)c(=O)n1/N=C/c1ccccc1O	75.5*	0.2	6.0	0.5
CCOC(=O)C1=C(C)N(C)C(=O)NC1c1ccccc1Cl (stereo not given)	1.8	-1.7	-2.0	0.0
COc1ccccc1CNC(=O)c1cnn2c(C)c(Cc3cccc(C)c3)c(C)nc12	4.5	0.5	3.3	0.2
COc1ccc(C(Nc2cccc(C)n2)c2ccc3ccc(C)nc3c2O)cc1C (stereo not given)	3.6	-1.8	41.9*	0.2
CCCn1c(-c2ccc(N)cc2)nc2ccccc21	2.2	-8.0	35.3*	0.0
O=C(N/N=C\c1ccc(O)cc1O)c1ccccn1	65.2*	-5.4	17.0	-0.8
CCN(CC)C(=O)C1CCCN(c2nc(Nc3ccc(NC(C)=O)cc3)c3ncn(C(C)C)c3n2)C1 (stereo not given)	7.4	-0.5	45.9*	-0.1
Cc1cnc(Nc2ccc(C(F)(F)F)cc2)nc1Nc1ccc2c(c1)OCO2	18.2	1.3	-9.3	0.0
SMILES	MITF primary	GPR151 ag	TEAD-YAP inh	FBW7 act
CCOc1ccccc1NC(=O)CN1CCN(S(=O)(=O)c2cccc([N+](=O)[O-])c2)CC1	-6.1	-0.6	9.1	-0.1
Cc1cc(Br)cc(C)c1OC(=O)Cn1c2ccccc2c(=O)c2ccccc21	6.3	0.4	9.9	0.1
Nc1c(S(=O)(=O)O)cc(S(=O)(=O)O)c2cccc(O)c12	45.7	-0.3	8.9	-0.6
CC(C)(C)C1CCc2c(sc3nc(-c4ccccc4Cl)oc(=O)c23)C1 (stereo not given)	3.0	3.4	4.6	0.1
CCOc1nc2cccc(C(=O)OC(C)OC(=O)OC3CCCCC3)c2n1Cc1ccc(-c2ccccc2-c2nn[nH]n2)cc1 (stereo not given)	8.9	1.9	-25.1	0.1
CCOC(=O)c1c(NC(=O)/C=C/C(N)=O)sc(C)c1C	6.2	1.5	45.2*	0.0
Cc1ccccc1-n1c(SCC(=O)NC(C)(C)C)nnc1-c1ccncc1	-5.1	2.3	-2.2	0.0
O=C(O)CN1C(=O)/C(=C\c2ccc(O)cc2O)SC1=S	87.5*	-2.6	-5.6	-0.1
CCc1ccccc1Nc1nc(N)nc(Cn2nnc(-c3ccccc3)n2)n1	12.2	0.3	39.4*	-0.1
